Sm TGR block: inhibitors of Schistosoma mansoni thioredoxin glutathione reductase; Q962Y6; purified TGR, DTNB reduction, TNB absorbance 405 nm; Potency, µM (series often up to 114 µM), for inactives: top-dose activity change, negative = inhibition, usual class: inhibitors; 360,000 tested, 3% active; note: % is set by controls: 0 for no effect and ±100 for the full control effect; nearly all actives have a fitted effect of over 60% in size
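First, TGR (20 nM dispensed) and NADPH were mixed with compound. Second, a 15 min room-temperature incubation followed. Third, further NADPH and then DTNB were added to start the reaction. Finally, TNB absorbance was monitored kinetically.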
Pf growth 96h: inhibits malaria parasite growth, 96 h | P. falciparum luciferase reporter growth, 96 h | Potency, µM (titrated, usually from 28.7 µM), for the others: at the top dose activity change, negative = inhibition, hits mostly inhibitors | 320,000 tested, 6.9% active; note: % is set by controls: 0 for no effect and ±100 for the full control effect
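Two parasite generations (96 h, 37 C, 5% CO2) of compound exposure in infected erythrocytes (0.05% parasitemia, 2% hematocrit). Luciferase-reporter P. falciparum; decreased luminescence indicates inhibited growth, aimed at apicoplast-acting delayed death.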
Pf growth 48h: inhibits P. falciparum growth in the first generation, 48 h. AID 504832. P. falciparum luciferase growth in erythrocytes, 48 h. 310,000 tested, 5.9% active. Potency, µM (highest dose often 28.7 µM), for the others: top-dose activity change, negative = inhibition, usual class: inhibitors; note: % is set by controls: 0 for no effect and ±100 for the full control effect
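Luciferase-expressing P. falciparum in infected erythrocytes (2% hematocrit, 0.1% parasitemia final) in RPMI 1640/0.5% Albumax were exposed to compound for 48 hours at 37 C, 5% CO2; growth read as luminescence.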
SARS PLP yeast: blocks SARS-CoV papain-like protease in a yeast assay. S. cerevisiae expressing SARS-CoV PLpro, growth rescue. 330,000 tested, 0.19% active. Potency, µM (doses to about 32.9 µM), without a hit: at the top dose activity, positive = growth rescue, actives largely listed as activators; calls by dose curve; note: 0% is about no effect; nearly all actives have a fitted effect of over 55% in size
The depositor's hits bear a star. The list is not random: actives were taken first. Their share in the collection is about 12%. Unless noted, calls come from the whole dose curve; as a rule, active = well fitted curve in the direction sought with a large enough effect; inconclusive = small, poorly fitted or top-dose-only effect, or another doubt; inactive = no such curve, though single readings can be large; an effect the other way counts as inactive or inconclusive. Potency is the fitted concentration of half-maximal effect.

Results for O=C(NCC(c1cccs1)N1CCOCC1)c1ccc(Br)o1 (stereo not drawn) ?
Sm TGR block: 25.1µM*; Pf growth 96h: 3.2%; Pf growth 48h: 2.6%

What do the screens show for `Cc1cc(C)c(NC(=O)CN(C)C(=O)C2CC(=O)N(c3cccc4ccccc34)C2)c(C)c1` (stereo not drawn)?
Sm TGR block: 2.4%; Pf growth 96h: inconclusive; Pf growth 48h: inconclusive; SARS PLP yeast: -4.3%

What do the screens show for `Cc1cc2nc(C)n(CCCNC(=O)Nc3ccc(F)cc3)c2cc1C`?
Sm TGR block: 5.3%; Pf growth 48h: 11.7µM*; SARS PLP yeast: 4.7%

Results for CS(=O)(=O)c1ccccc1C(=O)Nc1cccc2ncccc12 ?
Sm TGR block: -5.9%; Pf growth 96h: inconclusive; Pf growth 48h: inconclusive; SARS PLP yeast: 1.4%

Results for COc1cc(CNC(C)c2ccccc2)c(Br)cc1OCC(N)=O (stereo not drawn) ?
Sm TGR block: -2.2%; Pf growth 96h: 8.28µM*; SARS PLP yeast: -5.9%

What do the screens show for `CCC(C)Sc1ccc([C@H]2N[C@@](Cc3ccccc3)(C(=O)OC)[C@H]3C(=O)N(CC)C(=O)[C@@H]23)cc1` (stereo partly drawn)?
Sm TGR block: 1.3%; Pf growth 96h: 1.65µM*; Pf growth 48h: 3.29µM*; SARS PLP yeast: 20.4%

What do the screens show for `O=c1c(Cl)c(Cl)cnn1-c1ccccc1`?
Sm TGR block: 39.8µM*; Pf growth 96h: inconclusive; Pf growth 48h: -18.1%; SARS PLP yeast: -72.5%

What do the screens show for `COc1ccccc1OCc1cc(C(=O)N2CCCC(OCc3cccnc3)C2)no1` (stereo not drawn)?
Sm TGR block: -29.4%; Pf growth 96h: 11.7µM*; Pf growth 48h: 1.6%

What do the screens show for `O=C(CSCc1ccc(Cl)cc1)Nc1ccc(S(=O)(=O)N2CCCCCC2)cc1`?
Sm TGR block: 1.9%; Pf growth 96h: 13.1µM*; Pf growth 48h: inconclusive; SARS PLP yeast: -35.9%

Results for CC(C)c1ccc(N2C(=O)CC(Sc3ncccn3)C2=O)cc1 (stereo not drawn) ?
Sm TGR block: -35.6%; Pf growth 96h: 2.08µM*; Pf growth 48h: 3.3%; SARS PLP yeast: -10.3%

Results for Cc1cc(=O)oc2c(C)c(OCC(=O)Nc3cccnc3)ccc12 ?
Sm TGR block: 2.2%; Pf growth 96h: -23.8%; Pf growth 48h: inconclusive; SARS PLP yeast: 3.8%

How did CCCCNc1c(N)n(CC(C)C)c(=O)[nH]c1=O do in these assays?
Sm TGR block: 2.3%; Pf growth 96h: 5.4%; Pf growth 48h: 14.7µM*; SARS PLP yeast: -1.6%

What do the screens show for `CCc1nnc(NC(=O)c2nc(S(=O)(=O)Cc3cccc(C)c3)ncc2Cl)s1`?
Sm TGR block: 15.8µM*; Pf growth 96h: 34.8%; Pf growth 48h: -3.9%; SARS PLP yeast: 20.6%

What do the screens show for `CCCCn1c(N)c(N(CC(C)C)C(=O)c2ccc(S(=O)(=O)N(CC)c3ccccc3)cc2)c(=O)[nH]c1=O`?
Sm TGR block: -4.0%; Pf growth 96h: inconclusive; Pf growth 48h: 11.7µM*; SARS PLP yeast: -0.7%

What do the screens show for `CN1CCc2c(sc3c2C(=O)NC(c2ccccn2)N3)C1` (stereo not drawn)?
Sm TGR block: 39.8µM*; Pf growth 96h: -4.8%; Pf growth 48h: 28.4%; SARS PLP yeast: -1.8%

How did O=C1c2ccccc2CCC12N=NCC2c1ccc(Cl)cc1 (stereo not drawn) do in these assays?
Sm TGR block: 7.0%; Pf growth 96h: inconclusive; Pf growth 48h: 10.4µM*; SARS PLP yeast: -16.8%

Results for CN(C)c1ccc(C(=O)N/N=C/c2ccccn2)cc1 ?
Sm TGR block: -11.9%; Pf growth 96h: 9.28µM*; Pf growth 48h: -28.7%; SARS PLP yeast: -1.7%

How did CC(C)CCNC(=O)CCCOc1cc(=O)n(C)c2ccccc12 do in these assays?
Sm TGR block: 12.3%; Pf growth 96h: -0.6%; Pf growth 48h: -15.1%; SARS PLP yeast: 4.0%

Results for CCOC(=O)C1CCCN(C2=NC(=O)/C(=C/c3ccc(OC)cc3)S2)C1 (stereo not drawn) ?
Sm TGR block: -21.2%; Pf growth 96h: inconclusive; Pf growth 48h: 10.4µM*; SARS PLP yeast: -3.1%

Results for Cc1ccc2scc(N3CCCCC3)c(=O)c2c1 ?
Sm TGR block: -5.3%

What do the screens show for `Cc1ccc(C)c(COC(=O)CCN=C2NS(=O)(=O)c3ccccc32)c1`?
Sm TGR block: 0.6%; Pf growth 96h: 17.5%; Pf growth 48h: -11.6%; SARS PLP yeast: -2.6%

How did COC(=O)c1ccc(Nc2nnc(-c3ccc(C)c(S(=O)(=O)N4CCN(C)CC4)c3)c3ccccc23)cc1 do in these assays?
Sm TGR block: 1.3%

Results for O=C1Cc2cc(S(=O)(=O)N3CCCCC3)cc3c2N1CCC3 ?
Sm TGR block: 13.7%

What do the screens show for `CCOC(=O)c1ccc(NC(=O)Cn2cc(C(=O)c3ccc(Cl)cc3)c(=O)c3ccc(C)nc32)cc1`?
Sm TGR block: 16.0%

How did O=C(NCCc1ccc(Cl)cc1Cl)C1=CC=CN2CCS(=O)(=O)N=C12 do in these assays?
Sm TGR block: 2.5%; Pf growth 96h: -0.5%; Pf growth 48h: -25.1%; SARS PLP yeast: -4.7%

How did CC1CCN(C(=O)CSc2nnc3c(n2)[nH]c2ccc(F)cc23)CC1 do in these assays?
Sm TGR block: -10.3%; Pf growth 96h: inconclusive; Pf growth 48h: 1.65µM*; SARS PLP yeast: 1.9%

What do the screens show for `O=C(OCc1cc(=O)n2nc(-c3cccs3)sc2n1)c1cccc(F)c1`?
Sm TGR block: 5.8%

How did O=C(O)C1=C[C@@H](c2ccc(C(F)(F)F)cc2)C[C@@H](OCc2ccc(CO)cc2)O1 do in these assays?
Sm TGR block: 39.8µM*; Pf growth 96h: 1.5%; Pf growth 48h: 44.7%; SARS PLP yeast: 0.9%

Results for O=C(CCNS(=O)(=O)c1ccc2c(c1)CCN2C(=O)C1CC1)Nc1ccc(F)cc1F ?
Sm TGR block: -34.9%

Results for CC1CCCCC1NC(=O)c1cccc(S(=O)(=O)N2CCN(Cc3ccccc3)CC2)c1 (stereo not drawn) ?
Sm TGR block: -7.0%; Pf growth 96h: 14.7µM*; Pf growth 48h: 16.5µM*; SARS PLP yeast: 1.5%

How did COc1cccc2c1C(=O)c1c(O)c3c(c(O)c1C2=O)C[C@@](O)(C(=O)CO)C[C@@H]3O[C@H]1C[C@H](N)[C@H](O)[C@H](C)O1 do in these assays?
Sm TGR block: inconclusive; Pf growth 96h: 0.0928µM*; Pf growth 48h: 0.147µM*

What do the screens show for `COC(=O)c1c(NC(=O)CN(C)CC(=O)Nc2ccc(C)cc2)sc2c1CCC(C)C2` (stereo not drawn)?
Sm TGR block: 10.3%; Pf growth 96h: inconclusive; Pf growth 48h: -29.9%; SARS PLP yeast: 1.8%
